# Only some compounds are listed: those with a hit (about 2.4% of all), similar ones and a draw of the others.
# D2 antagonist – HTS Assay for Allosteric Antagonists of the Human D2 Dopamine Receptor: Primary Screen for Antagonists; AID 485344, 2010; 340,000 tested, 2% active; HEK293 TREx D2 cells, calcium flux, dopamine EC80; inhibition, % at 10 µM; in the data active means inhibition above about 30%; inactive means below that, where a call was filed; further: 0% is about no effect
# Target sequence (P14416 whole entry, looked up): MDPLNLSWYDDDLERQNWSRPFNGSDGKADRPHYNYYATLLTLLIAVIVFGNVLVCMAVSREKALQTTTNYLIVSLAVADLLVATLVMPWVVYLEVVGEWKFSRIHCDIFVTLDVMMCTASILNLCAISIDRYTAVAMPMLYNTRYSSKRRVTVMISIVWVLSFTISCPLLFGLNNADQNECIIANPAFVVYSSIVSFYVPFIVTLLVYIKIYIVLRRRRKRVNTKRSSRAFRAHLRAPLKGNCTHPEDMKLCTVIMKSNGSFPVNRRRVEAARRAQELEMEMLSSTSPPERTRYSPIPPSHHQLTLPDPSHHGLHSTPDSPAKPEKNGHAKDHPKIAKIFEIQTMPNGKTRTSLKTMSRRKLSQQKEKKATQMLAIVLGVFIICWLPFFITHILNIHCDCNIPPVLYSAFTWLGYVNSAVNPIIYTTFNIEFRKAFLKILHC
#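 Measurement of antagonist activity uses fluorescent calcium dye in inducible HEK293 T-REx D2 cells: 10 s baseline, compound addition with 180 s read, EC80 dopamine addition with a further 180 s read.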
# D2 PAM-1 – HTS Assay for Positive Allosteric Modulators of the Human D2 Dopamine Receptor: Primary Screen for Potentiators. D(2) dopamine receptor (Homo sapiens), P14416. HEK293 T-REx D2, calcium flux, EC20 dopamine potentiation. potentiation, % at 10 µM. 340,000 tested, 0.34% active. AID 485347, 2010;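 active means potentiation over 3 SD above the plate norm, cut at about 30% in these data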; further: 0% is about no effect
#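 Potentiation of an EC20 dopamine calcium response is measured in a force-coupled, tetracycline-inducible Hek293 Trex D2 line. Compound-only kinetic reads over 180 s flag agonists before dopamine addition.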
# D2 ag-1 – HTS Assay for Allosteric Agonists of the Human D2 Dopamine Receptor: Primary Screen for Agonists; D(2) dopamine receptor (Homo sapiens), P14416; HEK293 T-REx D2 cells, calcium flux agonist mode; activation, % at 2 µM; 340,000 tested, 0.53% active;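 active means activation over 3 SD above normal in the single-dose calcium agonist read, cut at about 30% in these data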; further: 0% is about no effect
#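 In this primary screen, compounds producing a positive calcium signal within 180 s of addition to tetracycline-induced, force-coupled HEK293 Trex D2 cells are flagged; cells are dye-loaded with a no-wash calcium kit beforehand.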
# D2 ag-2 – Beta-Arrestin HTS for Positive Allosteric Modulators of the Human D2 Dopamine Receptor: Agonists; D(2) dopamine receptor (Homo sapiens), P14416; activation, % (test concentration not listed); DiscoveRx PathHunter D2 beta-arrestin, luminescence, 90 min; 100% = 57 uM dopamine signal; 360,000 tested, 0.084% active; in the data active means activation above about 40%; inconclusive means between about 15% and that limit
#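 DiscoveRx PathHunter D2 beta-arrestin cells (2,100/well) attached overnight, then compound-stimulated 90 min at 37 C in HBSS/10 mM HEPES/0.1% Tween-20 buffer; beta-galactosidase complementation read by luminescence after 1 h at ambient temperature. Dopamine 57 uM final (EC100) as control.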
# D2 PAM-2 – Beta-Arrestin HTS for Positive Allosteric Modulators of the Human D2 Dopamine Receptor: Potentiators; D(2) dopamine receptor (Homo sapiens), P14416; DiscoveRx D2 beta-arrestin cells, luminescence, 90 min; 100% = 57 uM dopamine signal; potentiation, % (concentration not given with the values); 360,000 tested, 0.23% active; AID 624464, 2012; in the data active means potentiation above about 50%; inconclusive means mostly about 30% to 49%
#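 D2 cells co-treated with compound plus 50 nM dopamine (EC20) for 90 min at 37 deg C to detect potentiation. Beta-arrestin recruitment was read as enzyme-fragment luminescence after 1 h at ambient temperature. Full response was set by 57 uM dopamine.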
# The depositor's hits bear a star; ? = inconclusive; . = not tested or not shown.
SMILES,D2 antagonist,D2 PAM-1,D2 ag-1,D2 ag-2,D2 PAM-2
O=S1(=O)c2ccccc2N(Cc2cccc(F)c2)c2ccccc21,.,-8,-1,.,.
Cc1c[nH]c2cccc(OCC(CNC(C)(C)C)OC(=O)c3ccccc3)c12 (stereo not given),70*,-19,0,-4,-18
CS(=O)(=O)c1ccccc1C(=O)NC1CCCc2ccccc21 (stereo not given),-6,37*,1,-1,-3
c1ccc2c(c1)Nc1cc3ccccc3cc1O2,.,.,.,?,91*
C=CCc1ccccc1OCC(O)CN1CCN(c2ccccc2)CC1 (stereo not given),.,-22,-4,.,.
CC(C)c1nc2ccc(NC(=O)C34CC5CC(CC(C5)C3)C4)cc2[nH]1,33*,22,0,-2,-17
CCOC(=O)C1(CC2CCCCO2)CCN(C(=O)Nc2ccc(C(=O)OC)cc2)CC1 (stereo not given),32*,-11,0,-4,-5
COC(=O)[C@@]1(Cc2ccc(F)cc2)[C@H]2c3cc(C(=O)N4CCCC4)n(CCc4ccc(O)c(O)c4)c3C[C@H]2CN1C(=O)c1ccccc1,96*,-25,87*,.,.
CCN(C(=O)Cn1ncc2c(=O)oc3ccc(C)cc3c21)c1cc(OC)ccc1OC,.,8,-1,.,.
Cc1ccc(C2=NN(C(=O)CSc3nnnn3C)C(c3ccco3)C2)cc1 (stereo not given),43*,4,0,-3,-5
COc1ccc(NC(=O)c2c(C)oc3ccc(O)c(CN4CCCCCC4)c23)cc1,.,14,.,.,.
CCn1c(SCC(=O)Nc2ccc(C(=O)OC)cc2)nc2cccnc21,-1,35*,-1,-2,-11
Cc1ccc(S(=O)(=O)N(C)C)cc1NC(=O)CN1CCCC1,-21,-27,0,3,-22
Cc1ccc(S(=O)(=O)Oc2ccccc2N2C(=O)C3CC=CCC3C2=O)cc1 (stereo not given),40*,-2,1,-1,6
Oc1ccc(N=Nc2ccccc2)cc1,33*,5,0,-3,-11
COc1ccc(OC2CCN(C(=O)Nc3ccc(C)cc3)CC2)cc1,50*,-13,1,-8,-21
Cc1cccc(Cc2c(C)nc3nc(SCc4ccccc4C)nn3c2C)c1,.,13,0,.,.
CC1CN(c2ncnc3c2cnn3-c2ccc(Cl)cc2)CC(C)O1 (stereo not given),31*,22,-1,0,0
CCCCNc1nc(Oc2ccc(=O)n(-c3ccccc3)n2)nc(N(C)C)n1,.,.,-1,.,.
O=C(c1ccc2c(c1)[nH]c(=S)n1c3ccccc3nc21)N1CCN(c2ncccn2)CC1,-28,15,-2,-4,-5
COc1ccccc1N1CCN(CC(=O)Nc2cc(F)ccc2C)CC1,86*,-23,0,-1,-32
O=C(O)c1nn(CCOc2c(Cl)cccc2Cl)c(=O)c2ccccc12,4,45*,-1,3,-2
CCN(C1CCCCC1)S(=O)(=O)c1ccc(S(=O)(=O)N2CCN(CCC#N)CC2)cc1,38*,-13,0,-1,-4
CSc1ccc(CCNC(=O)CCc2c(C)nc3c4cccnc4nn3c2C)cc1,.,14,0,.,.
OCCN(Cc1ccccc1)CC1CCCCC1,-7,9,1,-3,-20
SMILES,D2 antagonist,D2 PAM-1,D2 ag-1,D2 ag-2,D2 PAM-2
CSc1ccc(CCNC(=O)NCc2noc3ccccc23)cc1,.,-10,0,.,.
CCC1(c2ccc(Cl)cc2)NC(=O)N(Cc2ccc(C(=O)OC)cc2)C1=O (stereo not given),4,35*,2,1,7
OCCC1CN(Cc2cccc(-n3cccn3)c2)CCN1Cc1ccccc1 (stereo not given),58*,-22,0,-2,-25
Cc1nc(Cl)sc1C(=O)Nc1ccc(Cl)cc1,40*,10,0,-3,-1
COc1ccc(OCc2cc(C(=O)NC(C)Cc3ccccn3)no2)c(Cl)c1 (stereo not given),33*,-7,-1,9,-12
N/C(=N\OC(=O)c1ccc(Cl)c([N+](=O)[O-])c1)c1ccccc1,-9,-1,0,12,94*
N#Cc1c(-c2cccs2)cc(-c2cccnc2)nc1N,49*,-2,0,0,-1
O=C(Nc1ccc(Cl)cc1Cl)Nn1cnnc1,-9,-2,1,-5,-15
COc1cc(=O)[nH]c(SCc2c(F)c(F)c(F)c(F)c2F)n1,-1,95*,-1,3,-5
COCCn1c(=O)[nH]c2cc(C(=O)NCCN3CCN(c4ccccc4F)CC3)ccc2c1=O,96*,-21,83*,?,18
Cc1cc(C)cc(C(=O)Nc2ccc3[nH]c(=O)[nH]c3c2)c1,30*,-2,0,4,0
CCNC(=S)N1CCN(CCN2C(=O)c3cccc4cccc(c34)C2=O)CC1,44*,14,0,0,10
Cc1cccc(C)c1NC(=O)C1CCCN1S(=O)(=O)c1ccc(-c2ccc(=O)[nH]n2)s1 (stereo not given),-4,2,1,-3,1
CN(C)/C=N/c1ncc(C(=O)c2ccc(Cl)cc2Cl)s1,-12,0,1,-7,0
N/C(=N\OC(=O)c1ccccc1[N+](=O)[O-])c1cccnc1,-5,-2,1,?,108*
COc1ccc(S(=O)(=O)NCCS(=O)(=O)N2CCN(c3ccccc3F)CC2)cc1,.,-4,5,.,.
CCCCOC(=O)c1ccc(NC(=O)CSc2nc3c(c(=O)[nH]2)CCC3)cc1,.,5,0,.,.
CCOC(=O)C1CCCN(CC(O)COC(c2ccccc2)c2ccccc2)C1 (stereo not given),33*,.,-3,-2,-12
Nc1cccc(N2C(=O)c3cccc4c(N)ccc(c34)C2=O)c1,-18,2,49*,-3,-21
CCn1c(C)cc(/C=C2/SC(=S)NC2=O)c1C,4,5,6,0,-11
O=C(COC(=O)c1ccc(O)cc1)NCc1ccc2c(c1)OCO2,-11,1,1,6,1
O=C1Nc2ccccc2/C1=C/c1ccccc1Cl,4,-1,-1,-2,-11
CC(C)(C)C(=O)Cn1c(=O)n(-c2ccccc2)c(=O)c2c3c(sc21)CCC3,.,0,0,.,.
CCCC(=O)C1=C(O)C(C(=O)OC)C(C)(C)CC1=NC(C)C (stereo not given),33*,5,0,0,0

# High-throughput results deposited in PubChem BioAssay by National Center for Advancing Translational Sciences (NCATS).
